HepG2 viability: qHTS for Inhibitors of TGF-b: Cytotox Counterscreen | Potency, µM (doses to about 46.1 µM), actives largely listed as cytotoxic | HepG2 CAGA-GFP viability, ATP luminescence, 18 h | hit rate 0.76% among 410,000
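CellTiter-Glo luminescence gave cytotoxicity after 18 hours at 37 degrees C. The cells were HepG2 CAGA-GFP in 1% FBS DMEM, stimulated with 500 pg/mL TGF-beta after compound addition. %Activity was normalised to no-cell wells (complete cell-killing) and DMSO (no toxicity), and curves were fitted and classified.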
TGFb SMAD3 inh: qHTS for Inhibitors of TGF-b | hit rate 1.2% among 410,000 | HepG2 CAGA-GFP TGF-b/SMAD3 reporter, GFP fluorescence, 18 h; TGF-beta stimulated, 500 pg/mL final | Potency, µM (series often up to 46.1 µM), most hits filed as inhibitors; note: nearly all actives have a fitted effect of over 65% in size
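HEPG2 CAGA-GFP, 1000 cells/well; 2 h settle, 37 C; cpd via pin tool; TGF-b 500 pg/mL final; 18 h, 37 C; GFP imaging ex488/em500-530; %Activity normalised to -TGF-b and +DMSO controls; CRC fit, curve class.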
S2 tox: Viability Counterscreen for Primary qHTS for Inhibitors of ATXN expression; hit rate 0.49% among 400,000; AID 651635, 2014; S2 cells (HEK-293 line with an ATXN2-luciferase reporter) viability, CellTiter-Fluor protease fluorescence, 24 h; Potency, µM (highest dose often 56.7 µM), hits mostly cytotoxic; note: nearly all actives have a fitted effect of over 40% in size
ATXN2 expr inh: Primary qHTS for Inhibitors of ATXN expression. HEK-293 ATXN2-luciferase reporter, luminescence, 24 h. Potency, µM (top dose mostly 57 µM), most hits filed as inhibitors. hit rate 0.72% among 360,000; note: nearly all actives have a fitted effect of over 55% in size
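qHTS (up to 57 uM final) was run with 24 h compound exposure of reporter cells at 37 °C. Each well was multiplexed: SteadyGlo luminescence measured ATXN2-luciferase expression after a fluorogenic Gly-Phe-AFC viability readout (25 uM final).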
Anesthetic bind: qHTS Assay for Identification of Novel General Anesthetics; hit rate 0.074% among 350,000; AID 485281, 2010; Ferritin light chain (Equus caballus), P02791; Potency, µM (doses to about 77.5 µM), usual class: inhibitors; apoferritin/1-aminoanthracene competitive binding, fluorescence; note: nearly all actives have a fitted effect of over 20% in size
Target sequence (P02791 2-175 limits assumed): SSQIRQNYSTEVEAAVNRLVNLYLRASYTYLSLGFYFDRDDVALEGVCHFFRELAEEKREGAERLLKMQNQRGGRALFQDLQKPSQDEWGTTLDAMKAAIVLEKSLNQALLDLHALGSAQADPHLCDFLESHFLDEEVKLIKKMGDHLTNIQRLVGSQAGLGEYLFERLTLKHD
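10 uM apoferritin + 50% sat. 1-AMA, PBS; cpd 10 min RT; Ex380/Em535 endpoint; normalized to free probe vs complex; 4-param Hill fit; propofol titration as pos. ctrl.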
Of the large screens only hits and unclear results are named; the others gave an inactive call. Compounds with a hit are over-represented: about 2.4% of the library has one in this group of screens. Calls come from the whole dose curve; as a rule, active = well fitted curve in the direction sought with a large enough effect; inconclusive = small, poorly fitted or top-dose-only effect, or another doubt; inactive = no such curve, though single readings can be large; an effect the other way counts as inactive or inconclusive.

NC(=S)N/N=C\c1c2ccccc2cc2ccccc12	S2 tox inconclusive, ATXN2 expr inh inconclusive
O=C(N1CCCCC1)N1CCN(S(=O)(=O)c2ccccc2)CC1	none
CC1(C)[C@H]2CC[C@]3(C)[C@@H](C(=O)C=C4[C@@H]5C[C@@](C)(C(=O)O)CC[C@]5(C)CC[C@]43C)[C@@]2(C)CC[C@@H]1O	none (no result: HepG2 viability, TGFb SMAD3 inh, S2 tox, Anesthetic bind)
S=C(Nc1ccccc1)N1CCCCCC1	Anesthetic bind inconclusive
CNC(=O)c1ccc(CN(C)C(=O)/C=C/c2ccc(S(=O)(=O)N3CCCCCC3)cc2)cc1	HepG2 viability 7.1µM (no result: ATXN2 expr inh, Anesthetic bind)
O=C(NCCN1C(=O)S/C(=C\c2ccc(Cl)c([N+](=O)[O-])c2)C1=O)C1=COCCO1	HepG2 viability 22µM, TGFb SMAD3 inh 18µM, ATXN2 expr inh inconclusive (no result: S2 tox, Anesthetic bind)
CC(O)CN1C(=O)C(CC(=O)Nc2ccc(Cl)cc2)SC1=Nc1ccccc1 (stereo not given)	TGFb SMAD3 inh 11µM, S2 tox inconclusive, ATXN2 expr inh inconclusive
CCc1cc(OCCN(C)C)ccc1Cl	none
CCC1=NN(C(=O)c2ccc([N+](=O)[O-])cc2)C(O)(c2ccccc2)C1 (stereo not given)	HepG2 viability 13µM, TGFb SMAD3 inh inconclusive, S2 tox 28µM, ATXN2 expr inh inconclusive, Anesthetic bind inconclusive
CCC1=NN(C(=O)c2ccc(Cl)cc2)C(O)(c2ccc(C)cc2)C1 (stereo not given)	HepG2 viability 13µM, TGFb SMAD3 inh 11µM
O=C(C[N+]1(CCO)CCOCC1)c1ccc2ccccc2c1	none (no result: S2 tox, ATXN2 expr inh, Anesthetic bind)
Cc1c(C(=O)NCC2(N3CCOCC3)CCCC2)cnn1-c1nccc(-c2ccccc2F)n1	none (no result: HepG2 viability, TGFb SMAD3 inh, ATXN2 expr inh, Anesthetic bind)
COc1ccc(NC(=O)/C(Cl)=C(/Cl)S(=O)Cc2ccc(Cl)cc2)cn1 (stereo not given)	HepG2 viability 2.5µM, TGFb SMAD3 inh 2.2µM, S2 tox 2.8µM, ATXN2 expr inh 2.5µM
C[C@@H]1CC=C[C@H]2[C@H]1C(=O)N(Cc1ccccc1)[C@H]2c1ccc(C(F)(F)F)cc1	TGFb SMAD3 inh 22µM
CCC(=O)NCCCCCCNC(=O)CC	none
COC(=O)c1ccc(C(=O)NCC2Cc3cccc(-c4ccc(C(=O)OC)cn4)c3O2)cc1 (stereo not given)	none (no result: HepG2 viability, TGFb SMAD3 inh, ATXN2 expr inh, Anesthetic bind)
Cc1ccc(NC(=O)C2(c3ccc4c(c3)OC(F)(F)O4)CC2)nc1-c1cccc(C(=O)O)c1	ATXN2 expr inh 0.086µM (no result: HepG2 viability, TGFb SMAD3 inh, S2 tox, Anesthetic bind)
Cn1c(=O)c2c(O)c(Cc3ccccc3)c(=O)n(C)c2n(C)c1=O	none
CCc1cc(C(=O)NNC(=O)CCl)sc1C	S2 tox 28.2µM (no result: ATXN2 expr inh)
C=Cc1ccc(Cn2c(C(=O)O)c(CNCc3ccc(F)cc3)c3ccc(C)cc32)cc1	TGFb SMAD3 inh 13µM, S2 tox 18µM, ATXN2 expr inh inconclusive
COc1ccc(-c2nc(-c3ccc(NC(=O)c4ccc(Br)o4)cc3)no2)cc1OC	TGFb SMAD3 inh inconclusive, S2 tox 18µM, ATXN2 expr inh inconclusive
COc1cc(/C=N/NS(=O)(=O)c2ccc3ccccc3c2)ccc1OCc1ccc(C(=O)O)cc1	none
Cc1ccc(NCc2ccc([N+](=O)[O-])s2)cc1	TGFb SMAD3 inh inconclusive, S2 tox inconclusive, Anesthetic bind 16µM
C/C(=N\Nc1cc(N2CCCCC2)nc(C)n1)c1ccc(Br)cc1	HepG2 viability 15.8µM, TGFb SMAD3 inh 10µM, ATXN2 expr inh inconclusive
COC(=O)c1c(OCc2cccnc2)cc(=O)n2c1CCN(C(=O)c1ccc(OC)c(F)c1)CC2	none (no result: HepG2 viability, TGFb SMAD3 inh, ATXN2 expr inh, Anesthetic bind)
Cc1nc2ccc(C(=O)N3CCOc4ccc(CN5CCOCC5)cc4C3)cc2nc1C	none (no result: HepG2 viability, TGFb SMAD3 inh, ATXN2 expr inh, Anesthetic bind)
CC(C)(C)[C@H](N)C(=O)N[C@H]1CCC2C3CC=C4C[C@@H](O)CC[C@]4(C)C3CC[C@@]21C (stereo not given in full)	TGFb SMAD3 inh 14.1µM, ATXN2 expr inh inconclusive (no result: S2 tox, Anesthetic bind)
CC(C)C(CCNC1CCN(C)CC1)c1ccc(Cl)cc1 (stereo not given)	TGFb SMAD3 inh inconclusive, S2 tox inconclusive, ATXN2 expr inh inconclusive
COc1ccc(/C=N/Nc2cc(C)nc3c(C)cccc23)cc1	HepG2 viability 12.6µM, TGFb SMAD3 inh inconclusive, S2 tox inconclusive, ATXN2 expr inh inconclusive
